Reference: PubChem BioAssay (NCATS)
Inconclusive results are not listed. The source made the active and inactive calls. Unless noted, calls come from the whole dose curve; as a rule, active = well fitted curve in the direction sought with a large enough effect; inconclusive = small, poorly fitted or top-dose-only effect, or another doubt; inactive = no such curve, though single readings can be large; an effect the other way counts as inactive or inconclusive. Where a SMILES comes first, the peptide text is derived from it. [ ]: non-standard residue; d: D form. pGlu = O=C1CC[C@@H](C(=O)O)N1

Columns and labels:
[1] = qHTS assay for small molecule agonists of the antioxidant response element (ARE) signaling pathway measured by Nrf2-dependant transcriptional activity (AID 720636; active = well fitted curve in the direction sought with a large enough effect in the repeat runs; an effect the other way counts as inactive or inconclusive; note: % of control where 0% means no effect); conditions: ARE-luc HepG2, Nrf2 luciferase reporter, 16 h; series mostly up to 92.4 µM
Method in brief: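 ARE-luc HepG2 cells carrying an Nrf2-responsive luciferase reporter were plated in medium with 1% dialyzed FBS, left 6 hr at 37 C to attach, then exposed to compound for 16 hr. Luciferase luminescence was read after ONE-Glo addition.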

[2] = qHTS assay for small molecule antagonists of the retinoid-related orphan receptor gamma (ROR-gamma) signaling pathway - cell viability counter screen (AID 720652; active = well fitted curve in the direction sought with a large enough effect in the repeat runs; an effect the other way counts as inactive or inconclusive;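 note: CHO reporter cells with doxycycline-induced ROR-gamma expression; compound exposure lasted 16 hr before ATP read; % is set by controls: 0 for no effect and ±100 for the full control effect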); conditions: RORgamma reporter cell line viability counter screen; series mostly up to 92.2 µM
Method in brief: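 CHO cells carrying TET-inducible ROR and RORE-luciferase reporter, plated 5 hr, then dosed with compound plus doxycycline. After 16 hr at 37 C, viability read as intracellular ATP by CellTiter-Glo luminescence.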

[3] = qHTS assay for small molecule agonists of the antioxidant response element (ARE) signaling pathway measured by Nrf2-dependant transcriptional activity - cell viability counter screen (AID 720653; active = well fitted curve in the direction sought with a large enough effect in the repeat runs; an effect the other way counts as inactive or inconclusive; note: % is set by controls: 0 for no effect and ±100 for the full control effect); conditions: ARE-bla HepG2 viability, CellTiter-Glo ATP luminescence, 16 h; active compounds read low
Method in brief: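 ARE-bla HepG2 cells treated with compounds for 16 h at 37C; this counter screen measures viability as intracellular ATP by CellTiter-Glo luminescence after 30 min at room temperature.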

[4] = qHTS Assay for Identifying Gametocytocidal Compounds (AID 743244);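 note: % is set by controls: 0 for no effect and ±100 for the full control effect; actives lower the fluorescent signal which means gametocytes are killed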; conditions: P. falciparum 3D7 stage III-V gametocytes, alamarBlue, 72 h; max response: active compounds read low
Method in brief: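 Stage III-V P. falciparum 3D7 gametocytes, 20,000 per well, were exposed to compounds for 72 h at 37C, 5% CO2. AlamarBlue was then added for 24 h and viability was read as fluorescence at Ex 525/Em 598 nm.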

[5] = qHTS assay for cell viability of HEK293 cells (AID 743288); conditions: ATP luminescence (CellTiter-Glo), 18 h; max response: active compounds read low; note: % is set by controls: 0 for no effect and ±100 for the full control effect; nearly all actives have a fitted effect of over 50% in size
Method in brief: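 The Tox21 protocol used parental HEK293 cells treated for 18 h at 37 C with compounds delivered by pintool; ATP-coupled luminescence after 30 min at room temperature gave viability.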

[6] = qHTS assay to identify small molecule inhibitors of chordoma cells - UCH-1 (AID 1259355); conditions: UCH-1 chordoma viability, CellTiter-Glo, 48 h, combination, with auranofin plus four topoisomerase inhibitors; series mostly up to 46.1 µM; note: % is set by controls: 0 for no effect and ±100 for the full control effect; nearly all actives have a fitted effect of over 55% in size
Method in brief: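 Cells (800/well) were seeded and left overnight at 37 C, 5% CO2, then treated with drugs at 15 concentrations plus a combination mix of auranofin, camptothecin, doxorubicin, rubitecan and topotecan. Viability after 48hr was read by CellTiter-Glo luminescence.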

[7] = qHTS assay to identify small molecule inhibitors of chordoma cells - UCH-2 (AID 1259356); conditions: UCH-2 chordoma viability, CellTiter-Glo ATP luminescence, 48 h; series mostly up to 46.1 µM; note: % is set by controls: 0 for no effect and ±100 for the full control effect

ClC(Cl)Cl
inactive: Potency [1] | outcome [2] | max response [3] -10.5% | max response [4] 9.6% | max response [5] -2% | Potency [6] | Potency [7]

CC(CN(C)C)CN1c2ccccc2Sc2ccc(C(F)(F)F)cc21 (stereo not drawn)
inactive: Potency [6] | Potency [7]

OCl
inactive: Potency [1] | outcome [2] | max response [3] -6.58% | max response [4] 13.5% | max response [5] -19.9% | Potency [6] | Potency [7]

CN1CCCC(CN2c3ccccc3Sc3ccccc32)C1 (stereo not drawn)
inactive: Potency [6] | Potency [7]

CC[C@H](C)[C@H](NC(=O)[C@H](Cc1ccccc1)NC(=O)[C@H](C)NC(=O)[C@H](CC(=O)O)NC(=O)[C@H](CCCCN)NC(=O)[C@H](CO)NC(=O)[C@@H]1CCCN1C(=O)[C@@H]1CCC(=O)N1)C(=O)NCC(=O)N[C@@H](CC(C)C)C(=O)N[C@@H](CCSC)C(N)=O ([pGlu]PSKDAFIGLM-NH2)
inactive: Potency [6] | Potency [7]

Cc1ccc(S(=O)(=O)O)cc1C
inactive: Potency [1] | outcome [2] | max response [3] 12.7% | max response [4] 1.6% | max response [5] 0.0836% | Potency [6] | Potency [7]

Cc1ccccn1
inactive: Potency [6] | Potency [7]

C=CC[C@@H]1/C=C(\C)C[C@H](C)C[C@H](OC)[C@H]2O[C@@](O)(C(=O)C(=O)N3CCCC[C@H]3C(=O)O[C@H](/C(C)=C/[C@@H]3CC[C@@H](O)[C@H](OC)C3)[C@H](C)[C@@H](O)CC1=O)[C@H](C)C[C@@H]2OC
inactive: Potency [6] | Potency [7]

CC1=C(/C=C/C(C)=C/C=C/C(C)=C/C=C/C=C(C)/C=C/C=C(C)/C=C/C2=C(C)C[C@@H](O)CC2(C)C)C(C)(C)C[C@H](O)C1
inactive: Potency [6] | Potency [7]
